# Reference: PubChem BioAssay (NCATS)
# Inconclusive results are not listed. The source made the active and inactive calls. Calls come from the whole dose curve; as a rule, active = well fitted cell-killing curve with a large enough effect; inconclusive = small, poorly fitted or top-dose-only effect, or effect the other way; inactive = no such curve, though single readings can be large or run the other way.
# Experiment: Quantitative High-Throughput drug screen in 47 multiple myeloma cell lines against the NCATS MIPE library collection: MM1S_ATCC cell viability assay (AID 1918980); note: nearly all actives have a fitted effect of over 45% in size
# Settings: MM1S myeloma viability, CellTiter-Glo ATP luminescence, 48 h; series mostly up to 45.8 µM
# Description: PI: Beverly A. Mock Ph.D.
# Laboratory of Cancer Biology and Genetics,
# Center for Cancer Research, National Cancer Institute,
# National Institute of Health, Bethesda, Maryland
# Drug resistance and disease progression are common in multiple myeloma (MM) patients, underscoring the need for new therapeutic combinations. […] We hypothesized that effective combinations would reduce MYC expression and enhance p16 activity. […] These preclinical data identify potentially useful drug combinations for evaluation in drug-resistant MM and reveal potential mechanisms of combined drug sensitivity.
# Described herein is the primary MIPE qHTS used to cherrypick compounds. Validated compounds were then further tested for potential synergistic activiy.
# [1] Peat TJ, Gaikwad SM, Dubois W, Gyabaah-Kessie N, Zhang S, Gorjifard S, Phyo Z, Andres M, Hughitt VK, Simpson RM, Miller MA, Girvin AT, Taylor A, Williams D, D'Antonio N, Zhang Y, Rajagopalan A, Flietner E, Wilson K, Zhang X, Shinn P, Klumpp-Thomas C, McKnight C, Itkin Z, Chen L, Kazandijian D, Zhang J, Michalowski AM, Simmons JK, Keats J, Thomas CJ, Mock BA. Drug combinations identified by high-throughput screening promote cell cycle transition and upregulate Smad pathways in myeloma. Cancer Lett. 2023 Aug 1;568:216284. doi: 10.1016/j.canlet.2023.216284. Epub 2023 Jun 24. PMID: 37356470; PMCID: PMC10408729.
# SEQUENCE No. (e.g., 1, 2, 3, etc.); […] (e.g., Cells, Incubation, Reagent, etc.); VALUE and DESCRIPTION.
# 1; Cells; 5 uL; white, solid bottom 1536-well Greiner assay plate.
# 2; Compounds; 23 nL; Kalypsis pin tool (Wako USA) equipped with a 1536-well pin head to transfer to the assay plates.
# 3; Incubation; 48 hours; 37C incubation.
# 4; Reagent;5uL; CellTiter Glo (Promega).
# 5; Detector; 425V; Luminescence; Viewlux PerkinElmer.
# NOTES (numbers refer to Sequence numbers above)
# 1. The cell-based screening methods employed in this study were like those previously published. Briefly, the corresponding myeloma cell lines were screened in 1,536-well plates with 500 cells, 5-uL per well for inhibition of cell viability (assessed by measuring ATP levels with CellTiterGlo).
# 2. NCATS MIPE 4.0 library of approved and investigational drugs were added using the Kalypsis pin tool. Wells treated with DMSO only for 100% viability and media only for 0% viability were used as controls.
# 3. The assay plates were covered and incubated for 48 hours in a 37C, 5% CO2 incubator with controlled humidity.
# 4. After 48 hours, CellTilter-GloTM luminescent substrate mix (Promega) reagent was added to the assay plate and plates we incubated for 5 min at room temperature.
# 5. Signal was measured as median relative luminescence units on a ViewLux (PerkinElmer) multiplate reader.
# [1] Heske CM, Davis MI, Baumgart JT, Wilson K, Gormally MV, Chen L, Zhang X, Ceribelli M, Duveau DY, Guha R, Ferrer M, Arnaldez FI, Ji J, Tran HL, Zhang Y, Mendoza A, Helman LJ, Thomas CJ. Matrix Screen Identifies Synergistic Combination of PARP Inhibitors and Nicotinamide Phosphoribosyltransferase (NAMPT) Inhibitors in Ewing Sarcoma. Clin Cancer Res. 2017 Dec 1;23(23):7301-7311. doi: 10.1158/1078-0432.CCR-17-1121. Epub 2017 Sep 12. PMID: 28899971; PMCID: PMC6636827.
# Potency is the fitted concentration of half-maximal effect.
row,SMILES,Potency
1,CCC(CC)[C@H](NC(C)=O)[C@@H]1[C@H](O)[C@@H](C(=O)O)C[C@@H]1N=C(N)N,inactive
2,CN(C[C@@H]1COCCO1)S(=O)(=O)Nc1ccc2ccc3ncc(-c4cnn(C)c4)cc3c(=O)c2c1,16.6 µM (active)
3,CC(=O)O[C@]1(C(C)=O)CC[C@@H]2[C@@H]3C[C@H](C)C4=CC(=O)CC[C@]4(C)[C@H]3CC[C@@]21C,13.2 µM (active)
4,CCCCCN(C)CCC(O)(P(=O)(O)O)P(=O)(O)O,inactive
5,CC(C)OC(=O)C(C)(C)Oc1ccc(C(=O)c2ccc(Cl)cc2)cc1,inactive
6,O=C(N[C@@H](c1ccccc1)[C@@H]1CCCCN1)c1cccc(C(F)(F)F)c1Cl,20.9 µM (active)
7,CO[C@@H](C(=O)N1Cc2[nH]nc(NC(=O)c3ccc(N4CCN(C)CC4)cc3)c2C1)c1ccccc1,20.9 µM (active)
8,C[C@H](NC(=O)c1sccc1OCc1ccc(Cl)cc1)c1ccccc1,18.7 µM (active)
9,O=c1c(-c2ccc(O)cc2)coc2cc(OC3O[C@H](CO)[C@H](O)[C@H](O)[C@H]3O)cc(O)c12 (stereo not given in full),4.18 µM (active)
10,O=C1Nc2ccc(Cl)cc2C(C#CC2CC2)(C(F)(F)F)O1 (stereo not given),20.9 µM (active)
11,CN1[C@@H]2CCC[C@@H]1CC(NC(=O)c1nn(C)c3ccccc13)C2 (stereo not given in full),inactive
12,CC=CC[C@@H](C)C(=O)[C@H]1C(=O)N[C@@H](C(C)C)C(=O)N(C)CC(=O)N(C)[C@@H](CC(C)C)C(=O)N[C@@H](C(C)C)C(=O)N(C)[C@@H](CC(C)C)C(=O)N[C@@H](C)C(=O)N[C@H](C)C(=O)N(C)[C@@H](CC(C)C)C(=O)N(C)[C@@H](CC(C)C)C(=O)N(C)[C@@H](C(C)C)C(=O)N1C,16.6 µM (active)
13,Nc1ncnc2c1nc(Cl)n2[C@@H]1O[C@H](CO)[C@@H](O)[C@@H]1O,4.18 µM (active)
14,COC1CCC(N(C(=O)C2CCC(C)CC2)c2cc(C3=CCCCC3)sc2C(=O)O)CC1 (stereo not given),inactive
15,CCC(=O)NC[C@H](Cc1ccc(OCCc2nc(-c3ccccc3)oc2C)cc1)NC(C)=CC(=O)c1ccc(C(F)(F)F)cc1,1.87 µM (active)
16,COc1cc2ncnc(Nc3ccc(F)c(Cl)c3)c2cc1OCCCN1CCOCC1,3.03 µM (active)
17,CO[C@H]1C=CC=C(C)C(=O)NC2=CC(=O)C(NCCN(C)C)=C(C[C@@H](C)C[C@H](OC)[C@@H](O)[C@@H](C)C=C(C)[C@@H]1OC(N)=O)C2=O,0.105 µM (active)
18,CN(C)C1CCN(C(=O)c2ccc(NC(=O)Nc3nc(N4CCOCC4)nc(N4CCOCC4)n3)cc2)CC1,0.0332 µM (active)
19,CC1(C)S[C@H]2[C@H](NC(=O)[C@@H](N)c3ccc(O)cc3)C(=O)N2[C@@H]1C(=O)O,5.9 µM (active)
20,O=c1c(O)c(-c2ccc(O)cc2)oc2cc(O)cc(O)c12,18.7 µM (active)

row,SMILES,Potency
1,Cc1ccc(/C=N/NC(=O)c2ccccc2Oc2ccccc2)o1,18.7 µM (active)
2,COc1ccc(-c2oc3c(CC=C(C)C)c(OC4O[C@H](CO)[C@@H](O)[C@H](O)[C@@H]4O)cc(O)c3c(=O)c2OC2O[C@@H](C)[C@H](O)[C@@H](O)[C@@H]2O)cc1 (stereo not given in full),20.9 µM (active)
3,CC1CCC(C(=O)N(c2cc(C#CC(C)(C)C)sc2C(=O)O)C2CCC(O)CC2)CC1 (stereo not given),inactive
4,CC(C(=O)O)c1ccc(-c2ccccc2)c(F)c1 (stereo not given),26.4 µM (active)
5,Cc1ccc(C(=O)Nc2cccc(C(F)(F)F)c2)cc1Nc1nc(-c2cccnc2)nc2c1cnn2C,18.7 µM (active)
6,CC(=O)Nc1ccc([C@H](C)C(=O)Nc2ncc(C(C)C)s2)cc1,0.418 µM (active)
7,NC1CCC(Nc2nc(Nc3ccc(C(=O)N4CCCCC4)cc3)c3ncn(-c4cccc(F)c4)c3n2)CC1 (stereo not given),inactive
8,NS(=O)(=O)c1cccc2c1C(=O)c1cccc(O)c1C2=O,10.5 µM (active)
9,COc1ccc(Cc2nccc3cc(OC)c(OC)cc23)cc1OC,23.5 µM (active)
10,COc1cccc2c1CCCC2CCCN1CCN(C2CCCCC2)CC1 (stereo not given),20.9 µM (active)
11,CC(C)=CC[C@@H](O)C1=CC(=O)c2c(O)ccc(O)c2C1=O,0.662 µM (active)
12,CN1C[C@H]2c3ccccc3Oc3ccc(Cl)cc3[C@@H]2C1,inactive
13,O=C1c2ccccc2-[n+]2ccc3c([nH]c4ccccc43)c21,2.64 µM (active)
14,COc1cc2nc(-c3ccc(N4CCN(C)CC4)cc3)nc(NCCN3CCOCC3)c2cc1OC,0.0187 µM (active)
15,c1ccc2c(Cc3c[nH]c4ccccc34)c[nH]c2c1,1.32 µM (active)
16,C[C@@H]1CCN(C(=O)CC#N)C[C@H]1N(C)c1ncnc2[nH]ccc12,2.64 µM (active)
17,COc1cc2c(cc1OC)CN(CCc1ccc(NC(=O)c3cc(OC)c(OC)cc3NC(=O)c3cnc4ccccc4c3)cc1)CC2,2.64 µM (active)
18,COC[C@@H](c1ccc(C(F)(F)F)cc1)N1CCN(C2(C)CCN(C(=O)c3c(C)ncnc3C)CC2)C[C@H]1C,2.35 µM (active)
19,COc1ccc(-c2coc3cc(O)ccc3c2=O)cc1,inactive
20,O=C(OCC#CCSc1nnc(-c2cccc3ccccc23)o1)c1cc2ccccc2s1,inactive
